The values below come from PubChem BioAssay.

“And” between values parts separate entries of the source, which are not always exact repeats. Equal entries are not always repeated. Inconclusive results are not listed. For part of these data: Potency and affinity values are given separately. The source made the active and inactive calls. Unless noted, the rule behind the calls is not given here.

The target of experiment [1] is 6-phosphogluconate dehydrogenase, decarboxylating (Homo sapiens) (UniProt P52209). As to the kind of experiment: 6PGD enzyme inhibitors, primary screen, biochemical, human, recombinant enzyme, NADPH absorbance (AID 1159550;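 active = at least 20% inhibition of 6-phosphogluconate dehydrogenase activity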). As to conditions: recombinant 6PGD, NADPH absorbance 341 nm; at 10 µM; stronger effect = higher value.
The target in experiment [2] is NAD(+) hydrolase SARM1 (Homo sapiens) (UniProt Q6SZW1). Description: SARM1 TIR NADase inhibitors, cell lysate, NAD-Glo luminescence (AID 1508614;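 active = compound whose remaining NAD level is above about 45 nM, limit read from the data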;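 note: higher remaining NAD means stronger inhibition of SARM1 NADase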). As to conditions: SAM-TIR HEK293T lysate NADase, at 1 µM, stronger effect = higher value.
Experiment [3] has as its target Mitogen-activated protein kinase 7 (Homo sapiens) (UniProt Q13164). As to the kind of experiment: ERK5 transactivation activators in reporter cells, primary screen, cell-based, HTS (AID 1508626;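 active = luciferase signal above three times the same-plate solvent-only control wells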;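 note: luciferase driven by Gal4-ERK5 fusion binding five Gal4 sites before minimal TATA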). As to conditions: HeLa Gal4-ERK5 transactivation, 18 h, at 5 µM, stronger effect = higher value.
Experiment [4] is described as follows: differential killing of epithelial or mesenchymal cells, primary screen, imaging, PC-3E GFP, TEM4-18 mCherry, co-culture (AID 1345086;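 active = compounds killing one labelled cell type while sparing the other, by normalised counts and ratio limits, not self-fluorescent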;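 for all read-outs here: cells exposed to compound for 72 h before imaging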;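 for red/green cell ratio (normalised): normalised mesenchymal count divided by normalised epithelial count so high means epithelial killing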). As to conditions: imaging cell counts, at 1 µM; for red/green cell ratio (normalised): actives lie on both sides, counts scaled to control wells, 1 = unselective.
Experiment [5] can be described thus: hESC survival regulators, cell-based (AID 493140).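 Note: cells exposed to compounds for four days before counting.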 Conditions: human embryonic stem cell survival screen; stronger effect = higher value.
A short description of experiment [6]: liver-stage malaria parasite growth inhibition, primary screen, cell-based, HepG2, luciferase luminescence, HepG2 viability (AID 624349; in the data active = parasite load remaining mostly below about 12%, no sharp cut-off; inactive = mostly above about 10%;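 note: 100% = mean of DMSO negative control wells on the same plate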). As to conditions: P. berghei liver stage in HepG2, luciferase luminescence, concentration not given here; parasite load remaining: stronger effect = lower value; viability: measured here: HepG2 viability without parasites.
Experiment [7] can be described thus: Cy5 fluorescence interference with SSB-bound oligo, artefact control for HCV NS3 helicase inhibitor project, biochemical, NIH Clinical Collection, E. coli SSB (AID 743268).
For experiment [8], the system named is Hepatitis C virus NS3 helicase. Description: HCV NS3 helicase inhibitors, primary screen, biochemical, fluorescence polarization, NIH Clinical Collection (AID 743270). As to conditions: NS3 helicase binding to Cy5-dT15 DNA, stronger effect = higher value, concentration not given here.
Experiment [9] in a line: sensitizers of A549 cells to miR-34 induction, primary screen, imaging, A549 dox-inducible miR-34, nuclei and caspase counts (AID 1347080;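 active = compounds whose cell count with miR-34 switched on is under 0.7 times the count with it off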). As to conditions: A549 miR-34 inducible, Hoechst nuclei count, 48 h.
Experiment [10] is described as follows: survival rescue of mitochondrial mutant cells in low glucose, primary screen, MELAS cybrids, Rieske KO mouse fibroblasts, CellTiter-Glo (AID 1508586;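 active = mean z-score across replicates of 1.96 or higher in either the MELAS or the Rieske mutant cell line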;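 note: z relative to plate mean and SD of compound and empty wells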).
Experiment [11] is described as follows: viability rescue of complex I mutant cybrids, primary screen, cell-based, galactose medium, ATP luminescence (AID 1645843;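 active = z-score of at least 1.8 in each of two replicates, scored against plate mean and spread of sample wells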;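 note: positive z means more ATP and so rescue of galactose-driven cybrid death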). Conditions: complex I mutant cybrid cells, 72 h, stronger effect = higher value.
The nature of experiment [12]: SU-DIPG-VI glioma cell viability, MIPE4.0 library, CellTiter-Glo luminescence, qHTS (AID 1347066; cut-off not given, nearly all actives have AC50 up to about 30 µM;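 note: cells exposed to compound for 48 hours before readout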). As to conditions: CellTiter-Glo ATP luminescence.
Experiment [13] is described as follows: polyglutamine-triggered caspase-3 activation inhibitors, cell-based (AID 1583). Conditions: polyglutamine-induced caspase-3 activation, cell assay; stronger effect = higher value;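 tested at 10 µM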.
A short description of experiment [14]: suppressors of polyQ aggregation in yeast, 75Q-TubU reporter (AID 1593). Conditions: Yeast 75Q polyglutamine aggregation reporter.
Experiment [15] in a line: rescue of polyQ-huntingtin neuronal dysfunction in worms, whole organism, C. elegans mechanosensory neurons, N-terminal huntingtin (AID 1599). As to conditions: touch response, stronger effect = higher value.
The nature of experiment [16]: inhibitors of mitochondrial cytochrome c release, biochemical, purified mitochondria (AID 1603).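 Note: mouse liver mitochondria challenged with calcium chloride; signal normalized to the plate average as 100%.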 As to conditions: stronger effect = lower value.
The nature of experiment [17]: inhibitors of polyQ protein aggregation (AID 1604). As to conditions: polyglutamine-induced protein aggregation inhibition assay; stronger effect = higher value; tested at 2.5 µM.
Experiment [18] in a line: enhancers of glutamate uptake in motor neurons, MN-1 cell line (AID 1612).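 Note: tested at 1 µM final; 0% = mean of DMSO vehicle wells on each plate; positive means more glutamate uptake than control and negative means less.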 As to conditions: MN-1 motor neuron cells, stronger effect = higher value.
Experiment [19] is described as follows: suppressors of polyglutamine aggregation in yeast, 75Q-TubH (AID 1616). As to conditions: S. cerevisiae 75Q-TubH polyglutamine aggregation suppression; stronger effect = higher value.
The mark [20] stands for this setting: measured here: epithelial PC-3E GFP cell survival.
Setting [21] is: measured here: mesenchymal TEM4-18 mCherry cell survival.
[22] abbreviates: stronger effect = lower value, cell number ratio, induced over uninduced.
Setting [23] is: measured here: relative caspase fold change +Dox/-Dox.
Setting [24] is: measured here: total cells with miR-34 induction, stronger effect = lower value.
Setting [25] is: measured here: total cells without miR-34 induction.
[26] abbreviates: MELAS cybrid survival, CellTiter-Glo 48 h, stronger effect = higher value.
The mark [27] stands for this setting: Rieske KO mouse fibroblast survival, CellTiter-Glo 72 h.

Sequence of 6-phosphogluconate dehydrogenase, decarboxylating (Homo sapiens) (P52209 whole entry, looked up): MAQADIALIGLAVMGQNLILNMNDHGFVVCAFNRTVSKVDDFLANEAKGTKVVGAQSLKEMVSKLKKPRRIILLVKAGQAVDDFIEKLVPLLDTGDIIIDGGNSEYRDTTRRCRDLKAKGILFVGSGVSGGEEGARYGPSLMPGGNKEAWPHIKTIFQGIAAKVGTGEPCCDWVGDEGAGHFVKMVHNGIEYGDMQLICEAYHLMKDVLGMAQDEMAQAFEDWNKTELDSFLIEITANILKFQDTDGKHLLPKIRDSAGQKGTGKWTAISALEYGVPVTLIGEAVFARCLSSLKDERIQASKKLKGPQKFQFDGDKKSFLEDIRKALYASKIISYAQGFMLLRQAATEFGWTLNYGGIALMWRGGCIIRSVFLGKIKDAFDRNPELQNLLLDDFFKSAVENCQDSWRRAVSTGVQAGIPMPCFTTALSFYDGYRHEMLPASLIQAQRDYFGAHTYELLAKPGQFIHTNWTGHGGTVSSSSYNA
Sequence of Mitogen-activated protein kinase 7 (Homo sapiens) (Q13164 whole entry, looked up, the tested form may be a part): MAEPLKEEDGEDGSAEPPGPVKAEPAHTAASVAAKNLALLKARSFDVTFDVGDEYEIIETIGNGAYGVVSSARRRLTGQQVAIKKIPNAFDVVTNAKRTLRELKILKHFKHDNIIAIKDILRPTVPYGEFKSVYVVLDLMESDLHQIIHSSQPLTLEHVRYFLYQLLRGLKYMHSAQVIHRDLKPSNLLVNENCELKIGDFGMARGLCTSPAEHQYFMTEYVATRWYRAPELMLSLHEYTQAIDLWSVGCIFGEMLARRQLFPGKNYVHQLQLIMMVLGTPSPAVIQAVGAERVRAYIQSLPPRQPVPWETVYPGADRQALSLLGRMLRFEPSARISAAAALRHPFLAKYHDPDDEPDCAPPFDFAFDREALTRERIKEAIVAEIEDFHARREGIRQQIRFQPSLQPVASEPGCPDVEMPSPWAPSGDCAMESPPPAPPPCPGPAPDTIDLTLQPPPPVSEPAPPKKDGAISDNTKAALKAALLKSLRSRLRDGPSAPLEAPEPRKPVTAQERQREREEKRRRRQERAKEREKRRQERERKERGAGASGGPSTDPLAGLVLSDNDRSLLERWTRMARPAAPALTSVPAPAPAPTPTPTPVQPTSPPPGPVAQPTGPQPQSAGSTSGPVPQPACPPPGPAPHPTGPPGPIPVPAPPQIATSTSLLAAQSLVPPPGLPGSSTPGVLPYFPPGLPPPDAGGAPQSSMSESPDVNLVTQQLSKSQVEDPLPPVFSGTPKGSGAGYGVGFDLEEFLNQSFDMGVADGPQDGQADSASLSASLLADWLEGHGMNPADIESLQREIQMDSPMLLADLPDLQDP
Sequence of NAD(+) hydrolase SARM1 (Homo sapiens) (Q6SZW1 whole entry, looked up, the tested form may be a part): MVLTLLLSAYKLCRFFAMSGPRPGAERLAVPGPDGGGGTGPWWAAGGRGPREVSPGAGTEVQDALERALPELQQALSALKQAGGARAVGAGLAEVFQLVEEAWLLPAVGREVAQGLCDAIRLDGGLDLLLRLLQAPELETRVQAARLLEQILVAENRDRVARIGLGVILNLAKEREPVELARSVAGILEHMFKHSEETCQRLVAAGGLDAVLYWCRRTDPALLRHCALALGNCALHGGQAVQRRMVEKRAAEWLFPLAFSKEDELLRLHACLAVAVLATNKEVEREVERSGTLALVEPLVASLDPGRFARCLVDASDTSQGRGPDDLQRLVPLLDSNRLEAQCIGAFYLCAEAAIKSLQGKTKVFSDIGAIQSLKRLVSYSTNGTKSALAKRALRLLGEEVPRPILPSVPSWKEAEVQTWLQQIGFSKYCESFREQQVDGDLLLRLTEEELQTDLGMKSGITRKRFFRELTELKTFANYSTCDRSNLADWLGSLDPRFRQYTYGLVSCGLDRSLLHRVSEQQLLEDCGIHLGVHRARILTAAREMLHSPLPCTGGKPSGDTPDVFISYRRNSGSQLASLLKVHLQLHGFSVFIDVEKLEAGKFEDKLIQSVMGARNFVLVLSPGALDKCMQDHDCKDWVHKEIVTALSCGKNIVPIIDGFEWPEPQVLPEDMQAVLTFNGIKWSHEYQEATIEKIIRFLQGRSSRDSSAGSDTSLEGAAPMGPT

Regarding `CN1CCN(CC/C=C2/c3ccccc3Sc3ccc(S(=O)(=O)N(C)C)cc32)CC1`, in experiment [1], the inhibition is 2.11% (inactive). Also, the remaining NAD in [2] is 10 nM (inactive). The luciferase signal in experiment [3] is 108 AU (inactive).
On to `COc1cc(OC)c2c(=O)c(-c3ccccc3)c(C)oc2c1OC`, for which, in experiment [1], the inhibition was -9.49% (inactive). The red/green cell ratio (normalised) in [4] was 1.02 (inactive). Moreover, the figures for the normalised cell number in experiment [4] (setting [20]) and in experiment [4] (setting [21]) were 1.09 and 1.11, respectively.
For the molecule `CC1(C)S[C@@H]2[C@H](NC(=O)[C@H](N)c3ccc(O)cc3)C(=O)N2[C@H]1C(=O)O`, the survival in experiment [5] was 6.33 (inactive). Besides, the parasite load remaining in experiment [6] is 78% (inactive) and 120% (inactive) and 88.8% (inactive). Also, the viability in experiment [6] was 117% and 121% and 76%. For the same molecule, in experiment [7], the fluorescence ratio was 1.01 (inactive). In addition, the figures for the inhibition in experiment [8] and in [1] were -4.09% (inactive) and 8.62% (inactive), respectively. The fold change was 0.943 (inactive) and 0.821 (inactive) in [9] (setting [22]); 1.29 and 1.62 in experiment [9] (setting [23]). The cell count in [9] (setting [24]) was 10300 and 8970; in [9] (setting [25]), 10900. Besides, the z-score is 0.664 (inactive) in experiment [10] (setting [26]), 0.115 in experiment [10] (setting [27]) and 0.84 (inactive) in experiment [11]. In experiment [2], the remaining NAD was 10 nM (inactive). For the same molecule, the luciferase signal in [3] is 56 AU (inactive).
As to `CC1(C)SC2C(NC(=O)COc3ccccc3)C(=O)N2C1C(=O)O` (stereo unspecified), the parasite load remaining in experiment [6] is 83.2% (inactive). Also, the viability in [6] was determined as 94.2%. For the same molecule, the fluorescence ratio in [7] was 0.71 (active). Moreover, the inhibition was -3.18% (inactive) in experiment [8] and 3.81% (inactive) in experiment [1]. Further, the fold change was 0.993 (inactive) in experiment [9] (setting [22]) and 1.37 in [9] (setting [23]). Besides, the cell count in [9] (setting [24]) was 11000; in [9] (setting [25]) it was 11100. In addition, the z-score in experiment [11] is 1.5 (inactive).
For the molecule `COc1ccc(-c2cc(=O)c3c(O)cc(O)c(-c4cc(-c5cc(=O)c6c(O)cc(O)cc6o5)ccc4OC)c3o2)cc1`, the inhibition in experiment [1] was 10.8% (inactive). Moreover, in [4], the red/green cell ratio (normalised) was 0.98 (inactive). Further, the normalised cell number in [4] (setting [20]) was 0.79; in experiment [4] (setting [21]) it was 0.78.
Consider `CC(=O)O[C@]1(C(C)=O)CC[C@H]2[C@@H]3C[C@H](C)C4=CC(=O)CC[C@]4(C)[C@H]3CC[C@@]21C`, for which the parasite load remaining in experiment [6] is 22.6% (inactive). The viability in [6] was determined as 77.3%. Besides, the fluorescence ratio in experiment [7] was 0.99 (inactive). Besides, the inhibition in experiment [8] was -0.45% (inactive); in experiment [1], 2.85% (inactive). In experiment [12], the molecule was called inactive. Moreover, the fold change in experiment [9] (setting [22]) was 0.928 (inactive); in [9] (setting [23]), 1.75. Besides, the results for the cell count in [9] (setting [24]) and in experiment [9] (setting [25]) were 7550 and 8130, respectively. Besides, the remaining NAD in experiment [2] is 10 nM (inactive). The luciferase signal in [3] was 68 AU (inactive). Besides, the z-score in experiment [11] was -1.19 (inactive).
With `CN(C)CCC(c1ccc(Cl)cc1)c1ccccn1` (stereo unspecified), the values for the inhibition in [13], in experiment [8] and in [1] were -45.4%, -1.98% (inactive) and 14.7% (inactive), respectively. In experiment [14], this molecule yielded a score of 1.36. The molecule further showed a rescue above control in [15] of 7.64. Moreover, the cytochrome c release ratio in experiment [16] worked out at 0.61. Moreover, in [17], the inhibition of aggregation is -12.5%. In experiment [18], the glutamate uptake change was -7.91%. The molecule also gave an aggregation suppression score in experiment [19] of 1.27. Further, in experiment [5], the survival was 24.1 (inactive). In experiment [7], the fluorescence ratio is 1.05 (inactive). In addition, the red/green cell ratio (normalised) in experiment [4] was 1.02 (inactive). Further, the normalised cell number in experiment [4] (setting [20]) was found to be 0.91; in experiment [4] (setting [21]), 0.93. The z-score in experiment [10] (setting [26]) is -0.0722 (inactive) and 0.91 (inactive) and 0.217 (inactive); in experiment [10] (setting [27]), 0.675 and 0.216 and -0.121. Also, the remaining NAD in experiment [2] is 10 nM (inactive).
